Test [1] is described as follows: NS1 protein of Zika virus - qHTS assay to identify small molecule inhibitors in human HEK 293 cells (AID 1347053). Also: nearly all actives have a fitted effect of over 55% in size. The procedure, abridged:
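Readout was TR-FRET using paired anti-NS1 antibodies after 24 h infection of HEK 293 cells with ZIKV MR766 (MOI = 0.5). Compound preceded virus by 1 h; reduced signal reflects lower NS1 expression.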

The nature of test [2]: qHTS of pediatric cancer cell lines to identify multiple opportunities for drug repurposing: Primary screen for DAOY cells (AID 1347090). Also: nearly all actives have a fitted effect of over 55% in size. In outline:
(§1)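 Viability measured as metabolically active cells via CellTiter-Glo luminescence following 48 hours of compound exposure, 11-point dilutions in confirmatory testing. 500-1,000 cells/well plated 5 hours before dosing; controls were DMSO and 2.3 µM bortezomib.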

The nature of test [3]: qHTS of pediatric cancer cell lines to identify multiple opportunities for drug repurposing: Primary screen for SJ-GBM2 cells (AID 1347091). The procedure, abridged:
as §1
A general note: Quantitative high-throughput screening tests each substance at several concentrations.

Test [4] is described as follows: qHTS of pediatric cancer cell lines to identify multiple opportunities for drug repurposing: Primary screen for A673 cells (AID 1347092). Also: nearly all actives have a fitted effect of over 45% in size. The procedure, abridged: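 Titration-based qHTS on A673 cells: MIPE compounds spanned 11 points (0.78 nM to 46 µM final), NPC compounds 8 points (0.59 nM to 46 µM final). Viability after 48 h was measured by ATP luminescence.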

A short description of test [5]: qHTS of pediatric cancer cell lines to identify multiple opportunities for drug repurposing: Primary screen for SK-N-MC cells (AID 1347093). In outline:
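Metabolically active cells were quantified by ATP-dependent luminescence (CellTiter-Glo, 15 min at room temperature) following 48 h treatment. Cells had been plated at 500-1,000 per well and settled for 5 h beforehand.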

The nature of test [6]: qHTS of pediatric cancer cell lines to identify multiple opportunities for drug repurposing: Primary screen for BT-37 cells (AID 1347094). In outline:
(§2)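 500-1,000 cells/well; 5 h pre-incubation 37 °C/5% CO2; compound pinned; 48 h; CellTiter-Glo, 15 min RT; luminescence. MIPE 11-pt from 0.78 nM, NPC 8-pt from 0.59 nM final. Bortezomib 2.3 µM final as positive control.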

The nature of test [7]: qHTS of pediatric cancer cell lines to identify multiple opportunities for drug repurposing: Primary screen for U-2 OS cells (AID 1347096). Also: nearly all actives have a fitted effect of over 50% in size. The procedure, abridged:
(§3)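 Viability after 48 h compound treatment at 37C, 500-1,000 cells/well, read as ATP luminescence with CellTiter-Glo. Primary screens used 11-point (MIPE, 0.78 nM-46 µM) or 8-point (NPC, 0.59 nM-46 µM) final concentrations; follow-up screens used 11-point dilutions.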

Test [8] is described as follows: qHTS of pediatric cancer cell lines to identify multiple opportunities for drug repurposing: Primary screen for Saos-2 cells (AID 1347097). Also: nearly all actives have a fitted effect of over 40% in size. In outline: as §2
A short description of test [9]: qHTS of pediatric cancer cell lines to identify multiple opportunities for drug repurposing: Primary screen for SK-N-SH cells (AID 1347098). Also: nearly all actives have a fitted effect of over 65% in size. In outline: (§4)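 Cells (500-1,000/well) rested 5 h, then received compounds for 48 h; metabolically active cells were measured by CellTiter-Glo luminescence. Final concentrations spanned up to 46 µM (MIPE, 11-point) or 0.59 nM-46 µM (NPC, 8-point) in primary screens, 11-point in follow-ups.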

The nature of test [10]: qHTS of pediatric cancer cell lines to identify multiple opportunities for drug repurposing: Primary screen for NB1643 cells (AID 1347099). Also: nearly all actives have a fitted effect of over 50% in size. The procedure, abridged:
as §2

Test [11] in a line: qHTS of pediatric cancer cell lines to identify multiple opportunities for drug repurposing: Primary screen for LAN-5 cells (AID 1347100). In outline: as §3
Test [12] is described as follows: qHTS of pediatric cancer cell lines to identify multiple opportunities for drug repurposing: Primary screen for BT-12 cells (AID 1347101). Also: nearly all actives have a fitted effect of over 25% in size. In outline:
as §4

Test [13] is described as follows: qHTS of pediatric cancer cell lines to identify multiple opportunities for drug repurposing: Primary screen for Rh18 cells (AID 1347102). Also: nearly all actives have a fitted effect of over 65% in size. In outline:
as §3

Test [14] can be described thus: qHTS of pediatric cancer cell lines to identify multiple opportunities for drug repurposing: Primary screen for RD cells (AID 1347104). Also: nearly all actives have a fitted effect of over 55% in size. The procedure, abridged:
as §2

The nature of test [15]: qHTS of pediatric cancer cell lines to identify multiple opportunities for drug repurposing: Primary screen for NB-EBc1 cells (AID 1347095). The procedure, abridged: as §2
Test [16] in a line: qHTS of pediatric cancer cell lines to identify multiple opportunities for drug repurposing: Primary screen for OHS-50 cells (AID 1347103). Also: nearly all actives have a fitted effect of over 40% in size. In outline: as §4
Test [17] in a line: qHTS of pediatric cancer cell lines to identify multiple opportunities for drug repurposing: Primary screen for TC32 cells (AID 1347089). Also: nearly all actives have a fitted effect of over 60% in size. The procedure, abridged: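 A viability screen of TC32 cells was run over 48 h, with primary MIPE doses spanning 0.78 nM–46 µM and NPC doses 0.59 nM–46 µM. ATP luminescence (CellTiter-Glo) served as the read-out.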

Inconclusive results are not listed. Activity calls are given as the source filed them. Calls follow the shape of the dose curve; as a rule, active = well fitted curve in the direction sought with a large enough effect; inconclusive = small, poorly fitted or top-dose-only effect, or another doubt; inactive = no such curve, though single readings can be large; an effect the other way counts as inactive or inconclusive.
Potency is read from the fitted curve at half-maximal effect.

For the compound `CCCCCCCCCCCCCCCCCC(=O)OCC(O)CO` (configuration not stated), the Potency result in test [1], in [2], in test [3], in [4], in [5] and in test [6] was “inactive” throughout. Besides, the Potency entry in test [7], in [8], in [9], in test [10], in [11] and in [12] was “inactive” each time. The Potency result in test [13] and in test [14] was “inactive” throughout.
In the case of `COc1cc(OC)cc(OC)c1`, the Potency result in test [1], in [2], in test [3], in [4], in [6] and in test [15] was “inactive” throughout. In addition, the Potency result in test [7], in test [8], in test [9], in test [10], in [11] and in test [12] was “inactive” throughout. Further, the Potency result in [13] and in [14] was “inactive” throughout.
`CCCCCCCCCCCCCCCC[N+](C)(C)CC`: the Potency in test [2] was 13.3 µM (active); in [3], 18.8 µM (active); in [4], 1.06 µM (active); in [6], 13.8 µM (active); in test [8] it was 13.3 µM (active); in [9], 12.2 µM (active). Besides, the Potency in [12] is 2.76 µM (active); in [13], 0.473 µM (active); in [16], 0.692 µM (active); in [14], 13.3 µM (active).
In the case of `CC(C)(C)CC(C)(C)c1ccc(OCCOCC[N+](C)(C)Cc2ccccc2)cc1`, the Potency in test [1] is 12.6 µM (active); in test [4], 10.6 µM (active); in test [5] it was 5.96 µM (active); in [6] it was 13.8 µM (active); in [8], 13.3 µM (active); in test [11], 21.1 µM (active). Further, the Potency in test [12] was 8.71 µM (active); in test [13], 10.6 µM (active); in [16], 6.17 µM (active); in test [14], 26.6 µM (active).
In the case of `CN(C)C(=S)SC(=S)N(C)C`, the Potency was 3.74 µM (active) in test [17]; 0.841 µM (active) in [2]; 0.668 µM (active) in [4]; 0.001 µM (active) in test [5]; 24.6 µM (active) in test [6]; 1.68 µM (active) in test [7]. Also, the Potency in test [8] was 1.06 µM (active); in [9] it was 1.94 µM (active); in [10], 2.99 µM (active); in [11], 1.33 µM (active); in test [12], 1.23 µM (active); in test [13], 1.88 µM (active). Besides, the Potency in [16] was 8.71 µM (active). In addition, the Potency result in test [3] was “inactive”.
For the compound `CC(=O)N/N=C/c1ccc([N+](=O)[O-])o1`, the Potency result in test [1], in test [3] and in test [7] was “inactive” each time.
As for `COc1cc(C=C2CCC/C(=C\c3ccc(O)c(OC)c3)C2=O)ccc1O`, the Potency is 0.938 µM (active) in [17]; 21.1 µM (active) in test [2]; 0.266 µM (active) in test [4]; 0.335 µM (active) in test [5]; 27.6 µM (active) in [6]; 23.7 µM (active) in test [8]. The Potency in test [9] was 15.4 µM (active); in [11] it was 7.5 µM (active); in test [12], 11 µM (active); in test [16] it was 19.5 µM (active); in test [14] it was 10.6 µM (active).
With `CN1CCCC(CC2c3ccccc3Sc3ccccc32)C1` (configuration not stated), the Potency entry in [2], in [15], in test [7] and in test [10] was “inactive” in each case. For the same compound, the Potency in [5] is 23.7 µM (active); in test [11] it was 23.7 µM (active); in test [12], 19.5 µM (active); in [16], 24.6 µM (active).
Regarding `COc1ccc(CCN2CCC(Nc3nc4ccccc4n3Cc3ccc(F)cc3)CC2)cc1`, the Potency was 30.9 µM (active) in [6], 6.12 µM (active) in [9], 23.7 µM (active) in test [11] and 30.9 µM (active) in [16].
For the compound `CN(C(=O)CN(CCO)CC(=O)N(C)C(C)(C)Cc1ccccc1)C(C)(C)Cc1ccccc1`, the Potency entry in test [2], in test [4], in [7] and in test [14] was “inactive” in each case. The Potency was 12.3 µM (active) in [12] and 17.4 µM (active) in test [16].
For `COc1c(C)c2c(c(O)c1C/C=C(\C)CCC(=O)O)C(=O)OC2`, the Potency entry in test [1] and in test [7] was “inactive” in each case. In addition, the Potency in [5] is 0.0841 µM (active); in test [6], 0.389 µM (active); in test [15] it was 29.9 µM (active); in test [12] it was 0.692 µM (active).
Take `CN(C)/N=N/c1nc[nH]c1C(N)=O`: the Potency result in test [1], in test [3], in test [4], in test [15], in [7] and in test [8] was “inactive” in each case. The Potency result in test [9], in test [11], in test [12], in [13] and in [14] was “inactive” in each case. The Potency in [16] was 1.74 µM (active).

The values are drawn from PubChem BioAssay (NCATS).
